Measurements as given in PubChem BioAssay AID2462 (Broad Institute, 2010).
In all, about 330,000 compounds went through this assay and about 220 (0.067%) were called active. Shown is part of a subset that was picked to be rich in actives. Unmarked numbers belong to inactive results.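 How the source made its calls: active means over half of replicate activation scores above 10%, or exactly half above 10 with the replicate mean above 10; inconclusive means replicate mean below 10 yet half the replicates above 10; inactive means over half of replicates below 10.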

experiment: inducers of caspase signal in A1-primed MEFs – cell-based, luminescence, HTS, A1 inhibitor project, primary screen (AID 2462); details: MEF A1-2A-BIM cells, Caspase-Glo 3/7 luminescence, 3 h; hits give high values; percent of clofoctol response, vehicle zero; concentration not given here

Row | Compound | caspase activation
1 | Cc1cccc(OCCNC(=S)NC(=O)c2cccnc2)c1 | 0.352%
2 | O=C(NCc1ccccc1)C1=C[C@@H](C2CCCCC2)C[C@@H](OCc2ccc(CO)cc2)O1 | 1.39%
3 | NC(=O)C1CCCN(CC(=O)N2CCN(c3ccccc3)CC2)C1 (centres undefined) | -0.0385%
4 | CC(NCC(=O)Nc1ccccc1C(=O)NC1CC1)c1ccccc1Cl (centres undefined) | 0.355%
5 | Cc1cc(=O)[nH]c(S)c1C#N | 0.51%
6 | O=C(NCc1ccco1)c1ccc([N+](=O)[O-])cc1Cl | 1.19%
7 | CNC(=O)COc1ccc(S(=O)(=O)Nc2ccccc2)cc1 | -0.951%
8 | COc1ccc2c(c1)CCNC2Cc1ccc(OC)c(O)c1 (centres undefined) | 2.35%
9 | CCC1CCCCN1CCCNC(=O)c1cc2c(Cl)nc3ccccc3c2s1 (centres undefined) | -0.978%
10 | O=C(COc1ccc([N+](=O)[O-])cc1Cl)Nc1ccc2[nH]c(=O)[nH]c2c1 | -0.19%
11 | OCCC1CN(Cc2cnc(-c3ccccc3)s2)CCN1CCc1ccccc1 (centres undefined) | 0.493%
12 | Cc1cccc(C(=O)NCc2nnc(SC(C)C(=O)Nc3nnc(C)s3)n2C)c1 (centres undefined) | 0.308%
13 | O=C(Nc1nnc(C2=COCCO2)o1)c1ccc([N+](=O)[O-])s1 | -4.99%
14 | CSc1cc(C)[nH]c(=O)n1 | -0.248%
15 | CC(C)CNC(=S)NNC(=O)c1ccccc1OC(F)F | 1.35%
16 | Cc1cc(NC(=O)CSc2nc3cc(Cl)ccc3c(=O)n2Cc2ccco2)no1 | 29.5% (active)
17 | CC(=O)C(C)n1cnc2scc(-c3ccc(C)cc3)c2c1=O (centres undefined) | 0.409%

Row | Compound | caspase activation
18 | CC1(C)COC(c2cccn2Cc2ccccc2Cl)=N1 | -0.0448%
19 | CC[C@H]1CN2CCc3cc(OC)c(OC)cc3[C@@H]2C[C@@H]1C[C@H]1NCCc2cc(OC)c(OC)cc21 | 7.26% (active)
20 | O=C(C1CCCO1)N1CCN(C(=S)NC2CC2)CC1 (centres undefined) | -0.789%
21 | Cc1ccc(-c2nnc(CN3CCN(C)CC3)o2)cc1 | 0.0366%
22 | CCOC(=O)/C(=N\Nc1ccccc1[N+](=O)[O-])c1csc(Nc2ccccc2)n1 | -0.494%
23 | CN1CCN(CC(=O)C23CC4CC(CC(C4)C2)C3)CC1 | -0.618%
24 | CCOC(=O)CSc1nc(C)cc2c1C(=O)OC2 | 0.711%
25 | O=C(NC(=S)Nc1ccc2oc(=O)ccc2c1)c1ccc(-c2cccc(Cl)c2Cl)o1 | 0.568%
26 | Cc1ccccc1N1CCN(C2CCCN(C(=O)c3ocnc3C)C2)CC1 (centres undefined) | 0.888%
27 | COc1ccc(CCNc2cc(N3CCN(C(=O)c4ccccc4OC)CC3)ccc2[N+](=O)[O-])cc1OC | -0.378%
28 | N#CCSc1nc(-c2ccccc2)nc2ccc(F)cc12 | 1.31%
29 | CSc1nnnn1-c1c(C)cc(C)cc1C | -0.157%
30 | Cc1cc(OCCN2CCCC2)cc(C(C)C)c1 | 0.0914%
31 | CCCN(c1ccc(C)cc1)c1nc(=O)c2cccnc2s1 | 0.23%
32 | CCN(CC(=O)Nc1ccc(OC)cc1)C(=O)CSCc1ccc(C)cc1 | -0.709%
33 | COc1ccc(OC)c(/C=C/C(=O)c2ccc3c(c2)OCO3)c1 | -0.508%
34 | Cc1ccc(NC(=O)/C(=C/c2ccc([N+](=O)[O-])cc2)NC(=O)c2ccccc2)cc1 | -0.427%
